From PubChem
Shown are actives, neighbours in structure and some others; about 1.9% of the full set was active somewhere.
HTR5A inv ctr – HTR5A inverse agonists in luminescence cell assay, primary screen, counter-screen for OPRM1-OPRD1 heterodimer inverse agonist project, full-deck HTS | 5-hydroxytryptamine receptor 5A (Homo sapiens), P47898 | HTR5A cell line, inverse agonism | inhibition, % at 9.3 µM | 340,000 compounds, 0.083% hits | AID 504634, 2011; in the data active means inhibition mostly above about 23%, no sharp cut-off; inactive means mostly below about 18%;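 further: 0% = cells with DMSO and 100% = no-cell wells with DMSO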
Target sequence (P47898 whole entry, looked up): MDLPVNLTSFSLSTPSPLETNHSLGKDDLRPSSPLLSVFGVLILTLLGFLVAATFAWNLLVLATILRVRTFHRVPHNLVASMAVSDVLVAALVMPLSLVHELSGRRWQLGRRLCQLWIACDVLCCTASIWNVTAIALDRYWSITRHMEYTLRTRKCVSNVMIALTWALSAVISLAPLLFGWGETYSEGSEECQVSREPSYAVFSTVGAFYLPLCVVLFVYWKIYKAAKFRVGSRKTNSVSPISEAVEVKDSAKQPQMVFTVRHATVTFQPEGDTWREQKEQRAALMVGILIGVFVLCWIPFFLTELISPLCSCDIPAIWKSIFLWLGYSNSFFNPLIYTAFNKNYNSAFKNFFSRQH
MsrA act – bovine MsrA enzyme activators, primary screen, biochemical, absorbance, HTS. Methionine sulfoxide reductase A (Bos taurus). purified bovine MsrA, absorbance read-out. activation, % at 10.6 µM. 360,000 compounds, 0.3% hits. AID 602163, 2012; in the data active means activation above about 7.5%;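 further: 0% = vehicle and 100% = reference activator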
HTR5A ag ctr – HTR5A agonists in luminescence cell assay, primary screen, counter-screen for OPRM1-OPRD1 heterodimer agonist project, full-deck HTS. 5-hydroxytryptamine receptor 5A (Homo sapiens), P47898. cell-based. activation, % at 9.3 µM. 340,000 compounds, 0.61% hits. AID 504692, 2011; in the data active means activation mostly above about 9.5%, no sharp cut-off; inactive means mostly below about 7.6%;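 further: 0% = cells with vehicle only and 100% = reference agonist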
MOR-DOR ag – agonists of OPRM1-OPRD1 heterodimerization, primary screen, cell-based, luminescence. cells. activation, % at 9.3 µM. 340,000 compounds, 0.3% hits. Mu-type opioid receptor (Homo sapiens) + Delta-type opioid receptor (Homo sapiens), …. AID 504326, 2011;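 further: 0% = vehicle-treated cells and 100% = reference agonist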
MsrA inh – bovine MsrA enzyme inhibitors, primary screen, biochemical, absorbance, HTS; Methionine sulfoxide reductase A (Bos taurus); purified bovine MsrA, absorbance read-out; inhibition, % at 15.5 µM; 360,000 compounds, 0.75% hits; AID 651718, 2012; in the data active means inhibition above about 4.5%;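 further: 0% = vehicle wells with enzyme and 100% = reference inhibitor wells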
MOR-DOR inv ag – inverse agonists of MOR-DOR heterodimerization, primary screen, cell-based, luminescence | Mu-type opioid receptor (Homo sapiens) + Delta-type opioid receptor (Homo sapiens), … | cell-based MOR-DOR heterodimer luminescence, inverse agonism | inhibition, % at 9.3 µM | 340,000 compounds, 0.21% hits | AID 504357, 2011; in the data active means inhibition above about 22%, passing the limit was not always enough;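 further: 0% = cells with DMSO and 100% = wells without cells with DMSO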
OPRM1-D1 ag cf – agonists of MOR-DOR heterodimerization, confirmation, cell-based, luminescence. activation, % at 9.3 µM. cells, luminescence complementation. 830 compounds, 45% hits. shares compounds with MOR-DOR ag. AID 504904, 2011;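 further: 0% = vehicle-treated cells and 100% = reference agonist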
HTR5A ag counter – HTR5A agonists in cells, counter-screen for OPRM1-OPRD1 heterodimer agonist project, cell-based, luminescence; activation, % at 9.3 µM; HTR5A agonist counterscreen; shares compounds with MOR-DOR ag; 830 compounds, 8% hits; in the data active means activation above about 17%;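 further: 0% = vehicle-treated cells and 100% = reference agonist response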
Numbers without * were called inactive; i = inactive; . = no result given. Unless noted, no stated cut-off is given here; in the data, active means activation above about 18%; inactive means the rest.

SMILES | HTR5A inv ctr | MsrA act | HTR5A ag ctr | MOR-DOR ag | MsrA inh | MOR-DOR inv ag | OPRM1-D1 ag cf | HTR5A ag counter
N=c1n(Cc2ccccc2)c2ccccc2n1CC(O)COc1ccccc1 (stereo not given) | 7 | -2 | -2 | 43* | -1 | -225 | 0 | -7
O=C(Nc1ccc2c(c1)CCC2)c1cnn2c1NC(c1ccco1)CC2C(F)(F)F (stereo not given) | 10 | -9 | 3 | 23* | 0 | -104 | 7 | 2
O=C(OCc1ccccc1)/C(=C/c1cccc(Br)c1)NC(=O)c1ccco1 | 2 | -4 | 2 | 21* | 0 | -115 | -2 | -3
CC(=O)Nc1sc(N/N=C/c2ccc(O)cc2)nc1-c1ccc(C)cc1 | 0 | -8 | 0 | -1 | 1 | 4 | . | .
CCNS(=O)(=O)c1ccc(NC(=O)Nc2ccc3c(c2)OCO3)cc1 | 18 | -3 | 6 | 111* | 1 | -362 | 73* | 0
CCOC(=O)c1c(C)oc2c1C(=O)c1ccccc1C2=O | -19 | 3 | 7 | 8 | 0 | -58 | . | .
C/C=C(\C)CN1CCC(n2nccc2NC(=O)CCc2ccccc2)CC1 | 7 | -5 | -4 | 20* | -1 | -110 | 3 | -2
CC12C=CC(C)(C3C(=O)NC(=O)C31)C1C3C(=O)NC(=O)C3C12 (stereo not given) | . | . | . | . | 1 | . | . | .
Cc1ccn2c(=O)nc(SCC(=O)OCc3ccccc3)nc2c1 | 4 | -5 | -2 | -1 | 1 | 9 | . | .
COc1ccc(C2CC(c3ccc(OC)cc3)n3nc(NC(=O)c4cccs4)nc3N2)cc1 (stereo not given) | -18 | -5 | 1 | 26* | 0 | -134 | 48* | 2
CN1CCN(C(=O)/C(=C/c2ccc(F)cc2)NC(=O)c2ccccc2)CC1 | 21 | -2 | -4 | -4 | 0 | 23 | . | .
Cc1ccc(NC(=O)c2nnn(CC(=O)Nc3ccc4c(c3)OCO4)c2N)cc1C | -29 | -1 | 8 | 23* | 0 | -116 | 9 | 4
COC(=O)[C@]12C[C@H](CC(=O)NCc3cccc4ccccc34)C(=O)N(Cc3ccc4c(c3)OCO4)C1=C[C@H](COCc1ccccc1)O[C@@H]2C | . | . | . | . | 1 | . | . | .
CC(C)N(C[C@@H]1CSCCS(=O)(=O)N1)C1CCCCC1 | . | . | . | . | 0 | . | . | .
COc1ccc(OC)c(/C=C/c2nc3ccccc3[nH]c2=O)c1 | -17 | -3 | 7 | 21* | 0 | -115 | 7 | 8
CCc1cccc(Nc2cc(C)n(-c3cccc(CC)c3)c(=O)c2)c1 | . | . | . | . | -1 | . | . | .
CN(C)c1ccc(/C=N/NC(=O)c2ccc(CN3CCOCC3)cc2)cc1Br | . | -14 | . | . | 2 | . | . | .
NC(=O)COC(=O)c1ccc(S(=O)(=O)N2CCCCCC2)cc1 | 3 | 0 | -1 | -3 | -1 | 17 | . | .
Oc1ccccc1N1CCN(C(c2ccccc2)c2ccccc2)CC1 | -29 | -3 | 10 | 27* | 0 | -171 | 23* | -2
Cc1cc(C)cc(NC(=O)Cn2nnc(C(=O)NCCc3ccccc3)c2N)c1 | -6 | -4 | 7 | 21* | 1 | -104 | 12 | 8
CC(C)(C)c1cc(C(=O)NNC(=O)Nc2cccc(Cl)c2)n(Cc2ccccc2)n1 | -19 | 1 | 4 | 25* | 1 | -129 | 1 | 2
CC1=[N+](C)c2ccc3ccccc3c2C1(C)C | -37 | -4 | 13* | 9 | -1 | -69 | . | .
COc1ccc(/C=C(/C#N)S(=O)(=O)c2ccc(C)cc2)cc1 | -20 | -1 | 0 | -2 | 0 | 9 | . | .
CCCCNC(=S)NNC(=O)CCn1nc(C)c(Br)c1C | 49* | -11 | -10 | -14 | 0 | 76* | . | .
CCOC(=O)C1=C(C)N(CCCC(=O)O)C(=O)NC1c1ccccc1OS(=O)(=O)c1ccc(C)cc1 (stereo not given) | 5 | 0 | -2 | 62* | . | -340 | 58* | 5
SMILES | HTR5A inv ctr | MsrA act | HTR5A ag ctr | MOR-DOR ag | MsrA inh | MOR-DOR inv ag | OPRM1-D1 ag cf | HTR5A ag counter
COc1ccc(C(C(=O)c2ccccc2)c2ccccc2)cc1 (stereo not given) | . | . | . | . | 0 | . | . | .
CCN=C1NC(c2ccc(F)cc2)C(C(=O)OC)=C(C)N1Cc1ccccc1C(F)(F)F (stereo not given) | . | . | . | . | -1 | . | . | .
Oc1ccc(/C=N/Nc2nc(-c3ccc(Cl)cc3)cc(C(F)(F)F)n2)cc1 | -14 | -5 | 5 | 24* | 3 | -124 | 0 | 2
COc1nc(Nc2ccc(O)cc2)nc(OC(C(F)(F)F)C(F)(F)F)n1 | -18 | -10 | 1 | 2 | 0 | -10 | . | .
O=c1c2cc(F)ccc2sn1-c1ccc(F)cc1 | -8 | 7 | 12 | -4 | . | 19 | . | .
CN1C(=O)C(O)(CC(=O)/C=C/c2ccco2)c2ccccc21 (stereo not given) | -26 | -9 | 9.6* | -2 | 2 | 8 | . | .
COc1ccc(C2Nc3ccccc3C(=O)N2Cc2ccco2)cc1COc1ccc(NC(C)=O)cc1 (stereo not given) | -10 | -4 | 7 | 117* | -1 | i | 68* | -3
CC(C)[C@H](N)C(=O)N[C@H](C(=O)N1CCC2CCN(Cc3ccccc3)CC21)C(C)C (stereo not given in full) | . | . | . | . | 0 | . | . | .
CNC[C@H](Cc1ccccc1)NC[C@@H](Cc1cccc2ccccc12)NCCc1ccc(C)cc1 | -11 | -12 | 1 | 30* | 1 | -167 | 4 | -1
CC1CC(C)(C)NC(=S)N1CCC(=O)N1CCN(c2ccccc2)CC1 (stereo not given) | 7 | -3 | -2 | -2 | 0 | 11 | . | .
CN1C2C=C(N(CCc3ccccc3)C(=O)c3ccc(Cl)cc3)CC1CC2 (stereo not given) | 5 | -2 | 1 | 73* | 1 | -377 | 89* | -4
NC(=S)NN=Cc1ccc(-c2ccc(S(=O)(=O)Nc3ncccn3)cc2)o1 | 18 | -7 | -5 | -2 | 3 | 10 | . | .
COC(=O)C1=C(C)N(C)C(=NCc2cc(OC)c(OC)c(OC)c2)NC1c1ccc(Cl)cc1 (stereo not given) | . | . | . | . | 1 | . | . | .
CCCN(C(=O)c1cn(CCC)c2ccccc12)c1ccc(Oc2cccnc2)cc1 | . | . | . | . | 0 | . | . | .
